Bioassay records deposited in PubChem BioAssay by Broad Institute.
aSyn UTR act = Activators via SNCA 5'UTR binding, MLPCN. alpha-synuclein 5'UTR reporter, activators screen. activity score, % (tested at 7.5 µM), hits read low. hit rate 7.1% among 300,000. AID 1814; in the data active = activity score below about -60%
* hit, by the source's call. Only a sample is shown.

SMILES | aSyn UTR act
O=C1Nc2cc(C(=O)NCCCN3CCCC3)ccc2S/C1=C/c1ccccc1F | -106.0*
Cc1ccc(C(=O)Nc2cc3c(oc2=O)CCCC3=O)cc1 | -65.1*
COc1ccc(Cl)cc1-c1nc(-c2ccc(NC(=O)c3cccs3)cc2)no1 | -119.9*
CC(=O)Nc1ccc(/C=N/N2CCCCC2)cc1 | -96.2*
COC(=O)c1ccc(NC(=O)Cn2nnc3ccccc32)cc1 | -174.1*
Cc1cc(=O)[nH]c2nnc(-c3ccc(Br)cc3)n12 | -62.3*
CC(C)CNC(=S)NC(=O)c1ccc(F)cc1 | -150.1*
CCCCNC(=O)CSc1nc2ccc(N3CCOCC3)cc2c(=O)n1CCc1ccccc1 | -91.5*
O=C(Nc1cccc2nsnc12)c1cccs1 | -143.2*
O=C(COc1ccc(Cl)cc1Br)Nc1ccncc1 | -146.5*
Cn1c(N2CCOCC2)c(/C=N/OC(=O)c2ccc(F)cc2)c2ccccc21 | 72.7
Cc1nnc(SCc2ccc(F)cc2)s1 | -69.0*
O=C(Cn1cnc2ccccc2c1=O)c1ccccc1 | -80.4*
N#Cc1c(/N=C/c2cccs2)sc2c1CCCCC2 | -186.0*
COc1cc(CCC(C)=O)ccc1OC(=O)c1c(F)cccc1Cl | -185.1*
O=C(Nc1cc([N+](=O)[O-])ccc1F)c1cccs1 | -70.3*
O=C(NCCC1=CCCCC1)c1cnsn1 | -65.2*
CCOC(=O)N/N=C\C=C\c1ccc2c(c1)OCO2 | -120.6*
COc1ccc2c(c1)C1=NN(/C(C)=C/C(C)=O)C(c3ccc(F)cc3)C1CC2 (stereo not drawn) | -78.1*
O=C(O)c1ccc(N/N=C/c2ccc(OC(=O)c3cccc(Cl)c3)cc2)cc1 | 76.0
Cc1occc1C(=O)N/N=C/c1ccccn1 | -84.1*
COc1cccc(NC(=O)/C=C/c2ccc([N+](=O)[O-])cc2)c1 | -84.1*
CC(=O)C1=NOC(CNc2ncc(C(F)(F)F)cc2Cl)C1 (stereo not drawn) | -85.7*
Cc1cc(C(=O)N2CCN(c3cccc(Cl)c3)CC2)c(C)o1 | -137.0*
CCOc1cccc2sc(N(CCCN(C)C)C(=O)c3ccc(S(=O)(=O)N(C)Cc4ccccc4)cc3)nc12 | 55.9
SMILES | aSyn UTR act
CCCCCn1nc(C)c(/C=N/NC(=O)c2ccoc2C)c1C | -170.9*
COc1ccc(NC(=O)Nc2ccc(C(C)C)cc2)cc1 | -75.0*
Cc1cccc(NC(=S)NCc2ccccn2)c1 | -76.7*
Cc1ccccc1-c1cc(-c2ccccc2O)n[nH]1 | -183.2*
COc1ccc(C/C(C)=N/NC(=S)Nc2ccccc2)cc1 | -123.9*
CCOc1ccc2nc(NC(=O)c3cnccn3)sc2c1 | -127.5*
Cc1ccccc1NC(=O)c1ccc(CSc2ncccn2)cc1 | -82.5*
CC(C)(C)c1cc(NC(=O)C2CCCO2)no1 (stereo not drawn) | -103.5*
Cc1ccc(Nc2n[nH]c(C)c2[N+](=O)[O-])c(C)c1 | -65.8*
Cc1ccc(O)c(NC(=O)c2noc3c2CCCCC3)c1 | -184.4*
Cc1cc(C)cc(NC(=O)c2sc3nc(C)cc(C)c3c2N)c1 | -136.1*
COC(=O)c1[nH]c2c(c1C)C(=O)CC(c1cccs1)C2 (stereo not drawn) | 84.6
CC(=O)c1sc(NCc2ccc(C)cc2)nc1C | -168.3*
COc1cccc(-c2nc(-c3ccc(NC(=O)c4cccnc4)cc3)no2)c1 | -105.8*
CCc1ccccc1NC(=O)c1cccc(NC(=O)/C=C/c2ccco2)c1 | -100.0*
CCOC(=O)Nc1sc2c(c1C#N)CCCC2 | -123.2*
Cc1oc(/N=C/c2ccc3c(c2)OCO3)c(C#N)c1C | -73.8*
COc1cccc(C(=O)Nc2ccc(C(=O)c3ccccc3)cc2)c1 | -94.4*
c1ccc(-c2ccc3c(n2)CCCO3)cc1 | -112.8*
COc1cc(OC)c(C2CC(=O)N3CN(c4ccc(C)cc4)CSC3=C2C#N)cc1OC (stereo not drawn) | -127.1*
CC(=O)c1sc(NC(=O)c2ccc(F)c(F)c2)nc1C | -158.9*
COc1ccc(-c2nnc(SCC(=O)c3cccs3)o2)cc1 | -140.2*
CC(C)c1cc(C(=O)NCCc2ccccc2)no1 | -200.7*
CC(=O)Nc1cc(-c2nc3ccccc3o2)ccc1Cl | -77.1*
COc1ccc(C)cc1NC(=O)CCc1c(C)nn(-c2ccc(N3CCCCC3)nn2)c1C | -94.7*
SMILES | aSyn UTR act
Cc1nc(NC(=O)c2ccc(Br)o2)ccc1Br | -151.5*
Cc1ccccc1NC(=O)c1csc2c1CCCC2 | -67.2*
COc1ccc(C(=O)/C=C/c2ccccc2F)c(OC(=O)c2ccc([N+](=O)[O-])cc2)c1 | -228.0*
O=C(Nc1ccccc1)c1ccc(COc2ccccc2)cc1 | -109.2*
Cc1ccc(Nc2ncccc2C(N)=O)cc1[N+](=O)[O-] | -201.0*
CCc1cccc(NC(=O)c2sc3nc4n(c(=O)c3c2C)CCC4)c1 | -136.5*
O=C(N/N=C1\CCc2ccccc21)c1ccncc1 | -159.5*
O=c1oc2ccccc2cc1-c1nc(-c2ccccc2)no1 | -130.8*
Cc1ccc(-c2nc3sc4c(c3c(=O)n2N)CCCC4)cc1 | -107.2*
O=C(NCc1cccnc1)/C(=C/c1ccc(-c2cccc(Cl)c2)o1)S(=O)(=O)c1ccccc1 | -193.2*
O=C1CCC(=O)N1c1ccc(-c2nc3ccccc3s2)cc1 | -119.8*
CCc1nnc(NC(=O)c2ccc(NC(=O)C(C)C)cc2)s1 | -100.6*
Cc1ccccc1Cn1c(O)c(N=NC(=S)Nc2ccccc2F)c2ccccc21 | 72.5
O=c1c2ccccc2oc2nc(-c3ccco3)n(-c3ccccc3)c(=O)c12 | -251.2*
O=c1c2ccccc2nnn1CSc1nnc(-c2ccco2)o1 | -131.1*
N#C/C(=C\c1cccc([N+](=O)[O-])c1)c1ccccn1 | -67.1*
Cc1ccc(-n2cnc3sc(C)c(C)c3c2=O)cc1 | -97.9*
O=[N+]([O-])c1cccc(-c2nnc(-c3ccccc3F)o2)c1 | -161.5*
Cn1cc(C(=O)Nc2ccc3c(c2)CCC3)cn1 | -104.9*
c1cc2c(cc1C1=NNC(=NC3CC3)SC1)OCCO2 | 111.0
CC(=O)Nc1ccc(SCC(=O)Nc2sccc2C#N)cc1 | -111.1*
O=C(NC(=S)Nc1cccnc1Cl)c1ccc(Cl)cc1 | -153.9*
Cn1c(COc2ccc(F)cc2)nc2ccccc21 | -121.3*
Cc1ccc(C(=O)/C=C/c2ccc3ncccc3c2)cc1 | -67.6*
O=C(CCl)Nc1cccc(S(=O)(=O)NC2=NCCC2)c1 | -180.0*
SMILES | aSyn UTR act
O=C(N/N=C/c1cccs1)c1ccc2c(c1)OCO2 | -65.4*
O=C(c1ccc(Cl)cc1)c1cnc2ccccn12 | -125.7*
COc1ccc(NC(=O)c2ccc(-c3csc(C)n3)cc2)cc1 | -194.7*
CS(=O)(=O)c1nc(-c2ccccc2)cc(C(F)(F)F)n1 | -111.2*
Cn1cc([N+](=O)[O-])c(C(=O)Nc2nc(-c3ccc(Cl)cc3)cs2)n1 | 62.8
CCCCCN1CC(O)=C(c2nc3ccccc3[nH]2)C1=N | -116.5*
CC(=O)Nc1ccc(NC(=O)C(C)OC(=O)/C(C#N)=C/c2ccc(N(C)C)cc2)cc1 (stereo not drawn) | -85.4*
N#Cc1c(NC(=S)NC(=O)c2ccccc2)sc2c1CCC2 | -126.5*
C/C(N)=C(/C#N)C(=O)COC(=O)c1cccc2ccccc12 | -62.5*
Cc1nc2sc(C(=O)OC(C)C)c(N)c2c(C)c1C | -189.9*
NC(=O)COc1ccc(-c2noc(COc3ccccc3[N+](=O)[O-])n2)cc1 | -83.8*
